Shown are actives, neighbours in structure and some others; about 2% of the full set was active somewhere.
TLR9-MyD88 inh: inhibitors of TLR9-MyD88 association in cells, primary screen, cell-based, CHO, BLA complementation, fluorescence | CCF4 FRET ratio | inhibition, % at 4.98 µM | 0.21% of 340,000 active | AID 504734, 2011;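 active = inhibition above the mean over all tested compounds plus 3 SD, cut at about 21% in these data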;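 note: 0% = DMSO only wells and 100% = clavulanate BLA inhibitor control wells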
B2AR ag: beta2AR agonists driving receptor internalization, primary screen, cell-based, FAP fluorogen, flow cytometry | AID 504454, 2011 | response, % (no concentration beside the values) | Beta-2 adrenergic receptor (Homo sapiens), P07550 | 0.43% of 340,000 active | Am2.2-beta2AR cells;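 active = response above a set limit, near 3 SD of response in nonfluorescent compounds, cut at about 42% in these data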
NOD2-RIPK2 inh: NOD2-RIPK2 binding disruptors in cells, primary screen, fluorescence, CHO cells, BLA complementation | AID 624267, 2012 | CCF4 ratio | inhibition, % at 4.98 µM | Receptor-interacting serine/threonine-protein kinase 2 (Homo sapiens), O43353 | 0.38% of 360,000 active; in the data active = inhibition above about 21%;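 note: 0% = vehicle only and 100% = reference blocker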
Granule exo inh: LAMP-1 surface exposure blockers, TALL-104 cells – cell-based, flow cytometry, MLPCN library, primary screen; TALL-104 LAMP-1 surface exposure; cells stimulated with thapsigargin and PMA; inhibition, % at 10 µM; 0.66% of 360,000 active; AID 651702, 2012;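 active = inhibition above about 55%, limit read from the data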
ABHD5 PLIN5 PPI: ABHD5-PLIN5 interaction inhibitors, primary screen, cell lysate, split luciferase complementation, luminescence; Perilipin-5 (Homo sapiens) + 1-acylglycerol-3-phosphate O-acyltransferase ABHD5 (Homo …; Split G. princeps luciferase complementation, 4 h; inhibition, % at 4 µM; 0.78% of 360,000 active; AID 602281, 2012;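 active = inhibition above the mean inhibition across every tested compound plus 3 SD, cut at about 22% in these data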;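 note: 0% = DMSO only wells and the 100% control is not disclosed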
TLR4-MyD88 BLA: inhibitors of TLR4-MyD88 association in cells, primary screen, cell-based, HeLa CL3-4, BLA complementation, FRET ratio. Toll-like receptor 4 (Homo sapiens) + Myeloid differentiation primary response protein …. HeLa CL3-4 TLR4/MyD88 BLA complementation. inhibition, % at 8.4 µM. 0.18% of 200,000 active. AID 861, 2007; in the data active = inhibition above about 25%;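 note: 0% = vehicle and 100% = reference inhibitor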
TLR4-MyD88 conf: TLR4-MyD88 association inhibitors, retest, confirmation, cell-based, HeLa CL3-4, BLA complementation, FRET ratio; shares compounds with TLR4-MyD88 BLA; 50% of 350 active; CCF4 FRET ratio; inhibition, % at 8.4 µM;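 active = mean inhibition across three repeat runs above about 25% carried over from the earlier screen, limit read from the data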;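 note: plate controls were DMSO only for no effect and clavulanic acid blocking BLA at full dose for full effect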
BLA inhibitor ct: inhibits beta-lactamase activity, counter-screen to TLR4-MyD88 binding inhibitors; shares compounds with TLR4-MyD88 BLA; HeLa BLA reporter, CCF4 FRET ratio; inhibition, % at 8.4 µM; 63% of 350 active;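 active = mean inhibition over three repeats above about 26% taken from the earlier screen, limit read from the data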;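 note: HeLa cells stably expressing beta-lactamase reporter as counterscreen for TLR4-MyD88 inhibitors; 0% = DMSO and 100% = clavulanic acid full inhibition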
TLR9-MyD88 conf: TLR9-MyD88 association inhibitors, retest, confirmation, cell-based, CHO, BLA complementation, fluorescence, triplicate; shares compounds with TLR9-MyD88 inh; inhibition, % at 4.98 µM; 51% of 680 active; AID 540250, 2011; CCF4 FRET ratio;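 active = mean inhibition across three repeats above about 21% taken from the earlier screen, limit read from the data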;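 note: blue over green emission ratio reports constitutive TLR9 MyD88 association via BLA complementation; 0% = DMSO vehicle wells and 100% = clavulanate BLA inhibitor wells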
BLA counter-1: beta-lactamase reporter inhibitors in CHO cells, artefact control for TLR9-MyD88 binding inhibitor project, cell-based, fluorescence. shares compounds with TLR9-MyD88 inh. AID 540251, 2011. CHO-BLA cells, CCF4 FRET ratio, BLA reporter. 7% of 680 active. inhibition, % at 4.98 µM;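 active = mean inhibition above a 50% cutoff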;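 note: counterscreen of TLR9-MyD88 hits on CMV-driven BLA in CHO-K1 cells; 0% = DMSO alone and 100% = clavulanate blocking BLA; higher means less blue over green ratio so more BLA blockade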
TLR9 CHO cytotox: CHO cell viability loss – luminescence, single concentration, cytotoxicity control for TLR9-MyD88 binding inhibitor project | shares compounds with TLR9-MyD88 inh | TLR9-MyD88 CHO cells cytotoxicity | inhibition, % at 4.98 µM | 39% of 680 active | AID 588336, 2011; in the data active = inhibition above about 11%
NOD2-RIPK2 conf: NOD2-RIPK2 binding disruptors, retest, confirmation, fluorescence, CHO cells, BLA complementation, triplicate. 70% of 1,200 active. AID 624370, 2012. shares compounds with NOD2-RIPK2 inh. inhibition, % at 4.98 µM. CCF4 FRET;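 active = mean inhibition across replicates above a set limit taken from the earlier primary screen, cut at about 21% in these data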;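 note: 0% = DMSO-only wells and the high end = clavulanate BLA-blocked wells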
BLA counter-2: hits BLA reporter in NOD2-RIPK2 inhibitor counterscreen. inhibition, % at 4.98 µM. shares compounds with NOD2-RIPK2 inh. AID 624371. CHO BLA reporter, CCF4 FRET ratio. 57% of 1,200 active;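 active = mean inhibition above the low-control mean inhibition plus three low-control SD, cut at about 11% in these data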;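 note: 0% = DMSO only wells and 100% = clavulanate high control wells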
* hit, by the source's call; . = no result given.

SMILES	TLR9-MyD88 inh	B2AR ag	NOD2-RIPK2 inh	Granule exo inh	ABHD5 PLIN5 PPI	TLR4-MyD88 BLA	TLR4-MyD88 conf	BLA inhibitor ct	TLR9-MyD88 conf	BLA counter-1	TLR9 CHO cytotox	NOD2-RIPK2 conf	BLA counter-2
O=C1Nc2ccccc2C1Cc1ccccc1 (configuration not stated)	6	4	1	0	4	.	.	.	.	.	.	.	.
CCn1c(=S)[nH]c2scc(-c3cccs3)c2c1=O	-5	11	-11	2	-11	-8	.	.	.	.	.	.	.
CCN(CC)c1ccc2c(c1)oc(=O)c1c(Cl)cc(=O)oc12	50*	-302	62*	41	14	80*	87*	109*	51*	74*	73*	89*	84*
O=C1c2cccc3c(O)ccc(c23)C(=O)N1Cc1ccccc1	26*	10	42*	21	-28	32*	11	34*	.	.	.	46*	56*
CCN1CCN(C(=O)CN(C)S(=O)(=O)c2ccc(Cl)cc2)CC1	-2	-4	-4	0	-2	13	.	.	.	.	.	.	.
CCc1ccc2c(c1)C1(NN=C(c3cccc4ccccc34)S1)C(=O)N2 (configuration not stated)	27*	-1	30*	4	-11	31*	3	28*	.	.	.	4	8
O=C(COc1ccc(Br)cc1)N1CCN(c2ncccn2)CC1	-8	1	-2	-1	1	.	.	.	.	.	.	.	.
CN(CCc1ccccc1)C(=O)c1[nH]c(C(F)(F)F)nc1-c1ccccc1	.	.	0	-4	4	.	.	.	.	.	.	.	.
CC(NS(=O)(=O)c1cccc(C(=O)N(C)Cc2ccc(N3CCOCC3)cc2)c1)c1ccccc1 (configuration not stated)	-6	10	-6	-3	-10	.	.	.	.	.	.	.	.
COc1ccc(C(=O)c2sc3nc(-c4ccccc4)ccc3c2N)cc1	40*	-179	50*	4	-10	47*	52*	86*	52*	53*	6	73*	79*
CC(C)OC(=O)c1sc2nc(-c3ccccc3)ccc2c1N	38*	-6	24*	19	-6	49*	48*	77*	42*	45	8	64*	73*
CCN(CC)C(=O)C1=C(C)N(CCCN2CCCC2=O)C(=O)C(CC(=O)NC2CCCCC2)C1 (configuration not stated)	3	.	-5	-4	0	.	.	.	.	.	.	.	.
COc1ccc(OC)c(CN2C(=O)c3ccccc3C2c2nnnn2-c2ccc3c(c2)OCCO3)c1 (configuration not stated)	.	.	-1	1	5	.	.	.	.	.	.	.	.
CC(=O)c1sc2nc(-c3ccc(C)cc3)c3c(c2c1N)CCCC3	51*	4	36*	15	-7	26*	32*	61*	41*	46	9	57*	68*
COc1ccc(NC(=O)C2(C)CCN2C(=O)c2ccc(C(C)(C)C)cc2)cc1OC (configuration not stated)	.	.	-16	-1	-5	.	.	.	.	.	.	.	.
O=C(CSCc1c(Cl)cccc1Cl)Nc1nccs1	-5	-7	-2	-3	-1	7	.	.	.	.	.	.	.
O=C(Nc1cccc(-c2nc3ccccc3s2)c1)c1cc(=O)c2ccccc2o1	3	11	-3	-2	-1	7	.	.	.	.	.	.	.
O=C1CCC[C@@H]2C[C@@]3(C[C@@H]4CCN1[C@H]24)Nc1cc(Cl)c(Cl)cc1NC3=NCc1ccccc1	-1	19	-13	-4	2	.	.	.	.	.	.	.	.
Cc1[nH]c2ccccc2c1/C=C/C(=O)c1ccccc1	40*	-20	44*	3	4	27*	27*	49*	21	22	1	43*	49*
O=[N+]([O-])c1ccc(N/N=C/c2c[nH]c3ccccc23)cc1	44*	-214	36*	10	10	40*	28*	53*	29*	24	9	46*	47*
CC(C)NC(=O)CN1CCN(C(c2ccnc3ccccc23)c2nnnn2-c2ccc3c(c2)OCCO3)CC1 (configuration not stated)	.	.	-5	-6	0	.	.	.	.	.	.	.	.
COc1ccc(-c2n[nH]c(C)c2-c2cscn2)c(O)c1	-5	-3	5	1	-6	.	.	.	.	.	.	.	.
CCCNC(=O)COC(=O)c1ccccc1C(=O)c1ccc(Cl)c([N+](=O)[O-])c1	17	35	38*	9	2	26*	24	7	.	.	.	62*	11*
COc1ccc(N(C(=O)c2ccco2)C(C(=O)NC2CCCC2)c2cccs2)c(OC)c1 (configuration not stated)	-8	1	-9	34	-10	.	.	.	.	.	.	.	.
CCC(=O)c1ccc(/C=C/c2nc3ccccc3n2C)o1	43*	-25	58*	0	2	50*	47*	65*	31*	39	1	63*	64*
Nc1ccc(/C=C/C(=O)c2cccs2)cc1	23*	7	30*	-2	13	25*	17	37*	9	11	-3	40*	34*

High-throughput results deposited in PubChem BioAssay by several laboratories.
